Assay results as given in PubChem BioAssay.

Key:
[1] = test system: Human papillomavirus type 1a protein E7 (residues 44-93); test: HPV1a E7 fragment binders on microarrays, primary screen, biochemical, small-molecule microarray, residues 44-93, 635 nm fluorescence (AID 1108); conditions: small-molecule microarray binding, fluorescence 635 nm; higher = more signal;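 further: E7 fragment applied at 1 µg/mL in TBST for 1 h at 4 C; score combines spot fluorescence with its signal to noise ratio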
[2] = modulators of HCV replicon luciferase signal, primary screen, HCV replication inhibitor project, Huh7 cells, luciferase reporter (AID 1109); conditions: 48 h, higher = more signal;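 further: huh7 hepatoma cells harbouring a luciferase neomycin HCV replicon reporter; luciferase luminescence as measure of HCV replicon replication; test concentration not given here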
[3] = target: Left-right determination factor 2 (Homo sapiens) (UniProt O00292); test: LEFTY2 binders on small-molecule microarrays, primary screen, biochemical, small-molecule microarray, 635 nm fluorescence scan (AID 1110); conditions: LEFTY2 binding, higher = more signal
[4] = target: Calmodulin-1 (Homo sapiens) (UniProt P0DP23); test: CALM1 binders on microarrays, EGTA buffer, profiling panel, biochemical, small-molecule microarray, Cy5-labelled CALM1 (AID 1111); conditions: Cy5-CALM1 binding fluorescence, higher = more signal;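 further: labelled calmodulin applied in Tris saline Tween buffer holding calcium plus EGTA and DTT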
[5] = target: Calmodulin-1 (Homo sapiens) (UniProt P0DP23); test: calcium-bound CALM1 binders on microarrays, profiling panel, artefact control for SMM control-protein annotation, biochemical, small-molecule microarray, Cy5-labelled CALM1, plus calcium (AID 1112); conditions: Cy5-CALM1 binding fluorescence, higher = more signal;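 further: score merges spot fluorescence with signal to noise from triplicate slides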
[6] = small-molecule microarray binders of probe aWnt5a, primary screen, biochemical, biotinylated probe, 635/667 nm fluorescence (AID 1113); conditions: higher = more signal;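 further: score merges 667 nm fluorescence intensity with signal-to-noise per printed feature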
[7] = small-molecule microarray binders of probe aShh, primary screen, biochemical, biotinylated probe, 635/667 nm fluorescence (AID 1114); conditions: higher = more signal;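 further: probe is biotin-labelled aShh protein from a stem cell growth factor screen; measures binding of labelled protein to compounds printed on the slide; score merges feature fluorescence at 667 nm with signal-to-noise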
[8] = small-molecule microarray binders of probe aNog, primary screen, biochemical, biotinylated probe, 635/667 nm fluorescence (AID 1115); conditions: higher = more signal;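 further: probe is biotinylated aNog protein used at 0.15 µg/mL for 1 h at 4 C; z-score combines 667 nm fluorescence of each spot with its signal to noise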
[9] = target: Torsin-1A-interacting protein 1 (Homo sapiens) (UniProt Q5JTV8); test: LAP1 binders from COS7 cell lysate, primary screen, small-molecule microarray, 635/667 nm fluorescence (AID 1116); conditions: COS7-hLAP1 lysate binding, 635 nm fluorescence, higher = more signal
[10] = target: Alpha-bungarotoxin (Bungarus multicinctus) (UniProt P60615); test: alpha-bungarotoxin binders on microarray, profiling panel, artefact control for SMM control protein annotation, biochemical, small-molecule microarray, Alexa647 label, 635/667 nm fluorescence (AID 1117); conditions: alpha-BTX-A647 binding fluorescence, higher = more signal
Alpha-bungarotoxin (Bungarus multicinctus), sequence (P60615 whole entry, looked up): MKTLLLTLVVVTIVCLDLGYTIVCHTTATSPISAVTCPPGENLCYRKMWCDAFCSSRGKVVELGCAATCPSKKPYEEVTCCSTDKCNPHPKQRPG

Torsin-1A-interacting protein 1 (Homo sapiens), sequence (Q5JTV8 whole entry, looked up): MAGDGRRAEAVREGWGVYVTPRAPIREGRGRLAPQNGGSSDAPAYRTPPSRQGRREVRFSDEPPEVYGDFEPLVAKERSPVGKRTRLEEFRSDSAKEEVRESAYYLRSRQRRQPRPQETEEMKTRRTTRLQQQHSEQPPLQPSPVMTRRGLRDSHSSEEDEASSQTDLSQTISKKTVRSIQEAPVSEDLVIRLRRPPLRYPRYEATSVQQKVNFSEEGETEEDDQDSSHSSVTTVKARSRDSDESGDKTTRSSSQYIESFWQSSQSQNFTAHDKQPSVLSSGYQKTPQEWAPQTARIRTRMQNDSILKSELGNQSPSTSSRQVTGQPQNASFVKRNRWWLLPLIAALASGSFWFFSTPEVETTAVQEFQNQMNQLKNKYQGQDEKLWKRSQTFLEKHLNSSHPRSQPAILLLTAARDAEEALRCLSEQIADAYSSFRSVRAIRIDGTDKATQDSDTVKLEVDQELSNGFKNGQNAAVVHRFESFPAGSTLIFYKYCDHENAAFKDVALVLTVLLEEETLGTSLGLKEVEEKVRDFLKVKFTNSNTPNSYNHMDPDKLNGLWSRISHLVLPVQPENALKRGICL
Left-right determination factor 2 (Homo sapiens), sequence (O00292 whole entry, looked up): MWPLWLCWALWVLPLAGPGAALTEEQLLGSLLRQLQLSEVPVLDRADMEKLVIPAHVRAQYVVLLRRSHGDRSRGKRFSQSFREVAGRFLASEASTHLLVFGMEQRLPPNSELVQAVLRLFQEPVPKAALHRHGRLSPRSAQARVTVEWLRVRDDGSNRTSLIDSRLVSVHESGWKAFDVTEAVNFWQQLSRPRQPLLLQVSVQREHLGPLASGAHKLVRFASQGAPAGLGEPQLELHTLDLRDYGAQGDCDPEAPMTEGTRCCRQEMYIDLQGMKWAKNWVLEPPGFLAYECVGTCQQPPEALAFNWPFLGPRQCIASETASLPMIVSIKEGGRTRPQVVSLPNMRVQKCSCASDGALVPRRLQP

| SMILES | composite z-score [1] | z-score [2] | composite z-score [3] | composite z-score [4] | composite z-score [5] | composite z-score [6] | composite z-score [7] | composite z-score [8] | composite z-score [9] | composite z-score [10] |
| --- | --- | --- | --- | --- | --- | --- | --- | --- | --- | --- |
| Cc1ccccc1C(O)C1C=CC2C(=O)NC(=O)C2N1Nc1ccccn1 (stereo not given) | -0.439 | 0.331 | 0.263 | -0.285 | -0.206 | -0.221 | -0.349 | -0.0682 | 0.692 | 0.173 |
| COc1ccc([Si](C)(C)[C@H]2[C@H](CC(=O)N3Cc4ccccc4C[C@H]3CO)O[C@@]3(C(=O)N(Cc4ccc(N5CCOC5=O)cc4)c4ccccc43)[C@@H]2C)cc1 | 0.559 | -4.15 | 0.843 | -0.766 | -0.665 | -0.0944 | -0.0769 | -0.267 | 0.612 | 1.22 |
| CC(CO)N1C(=O)[C@@H]2[C@H]3C(=O)OCC=C[C@H]3OC23C=CCN(Cn2nnc4ccccc42)C(=O)[C@@H]13 (stereo not given in full) | -0.931 | 0.0368 | -1.4 | -0.196 | 0.0507 | -0.13 | -0.117 | 0.0517 | -0.607 | -0.975 |
| COCCCNC(=O)[C@@]1(CCC(=O)OC(C)(C)C)N=C(c2ccc(OCCCO)cc2)O[C@H]1c1ccccc1N=[N+]=[N-] | 0.515 | 1.46 | 0.473 | 2.01 | 0.807 | 0.302 | 0.0326 | -0.261 | 2.32 | 1.71 |
| COCCOC(=O)N1C(=O)[C@@]2(c3cc(C#CC4=CCCCC4)ccc31)[C@H](c1ccccc1OCCO)N1[C@H](c3ccccc3)[C@H](c3ccccc3)OC(=O)[C@H]1[C@@H]2C(=O)N1CCN(c2ncccn2)CC1 | 1.28 | -2.1 | 0.718 | 0.501 | 0.466 | -0.206 | 0.0048 | -0.404 | 0.0174 | 0.511 |
| CN1C2C=C(CCCO)C(C3C(=O)N(C(N)=O)C(=O)C32)C1C1CC1 (stereo not given) | -0.071 | -0.225 | -0.645 | -0.495 | -0.458 | -0.0462 | 0.0062 | -0.102 | 0.474 | 0.0218 |
| COc1cc(NN2C(C(O)c3cc(OC)c(OC)c(OC)c3)C=CC3C(=O)N(C)C(=O)C32)cc(OC)c1OC (stereo not given) | 1.09 | -0.336 | -0.229 | 1.34 | 0.278 | 0.0599 | 0.23 | 0.849 | 0.904 | 1.24 |
| COC(=O)[C@@]1(Cc2ccc(OC)cc2)[C@H]2c3cc(C(=O)N(C)C)n(Cc4ccc(C)o4)c3C[C@H]2CN1C(=O)c1ccccc1 | 1.42 | -2.04 | -0.466 | 0.372 | -0.223 | 0.091 | 0.596 | 0.243 | 1.27 | 0.41 |
| CC(C)(C)OC(=O)COc1cccc(C(=O)CCN2CCOCC2)c1 | 0.219 | -1.7 | 0.0527 | -0.501 | -0.841 | -0.192 | -0.193 | -0.419 | -0.0786 | -0.204 |
| CC1=C2[C@@H](CCc3ccccc3)OB(O)C[C@@H]2[C@@H]2C(=O)N(Cc3ccccc3)C(=O)[C@@H]2C1 | -0.125 | -0.873 | 0.809 | -0.122 | -0.605 | -0.0869 | -0.0709 | -0.314 | 0.59 | 0.659 |
| O=C1N(CCS(=O)(=O)c2ccccc2)c2ccccc2[C@H]2OC(c3ccc(OCCCO)cc3)=N[C@@]12Cc1ccccc1 | 0.474 | -0.733 | 0.949 | 1.27 | 0.517 | 0.0101 | 0.337 | -0.0321 | 2.03 | 1.66 |
| CCCC[C@@H](O)C1=C(COC)C[C@H]2C(=O)N(Cc3ccccc3)C(=O)[C@H]2[C@H]1CO | 0.34 | -0.655 | 0.568 | -0.37 | -0.359 | 0.0102 | -0.345 | 0.116 | 0.515 | 0.516 |
| Cn1cccc1C(O)C1C=CC2C(=O)N(c3ccccc3)C(=O)C2N1Nc1ccccc1 (stereo not given) | 1.09 | -0.36 | 0.739 | 1.69 | 0.405 | 0.181 | -0.0578 | 0.977 | 1.31 | 1.68 |
| CC[C@@H]1C=C(C(=O)O)[C@H](c2ccccc2)N1S(=O)(=O)c1ccc(C)cc1 | 0.807 | -1.33 | 0.0801 | 1.6 | 1.03 | -0.113 | 0.162 | -0.398 | 0.599 | 1.39 |
| C=CCC(OC(C)=O)[C@@H]1[C@@H](N(Cc2ccc(-c3ccccc3)cc2)C(=O)c2ccc(-c3ccccc3)cc2)c2cc(OCCCO)ccc2N1C(=O)c1ccc2ccccc2c1 (stereo not given in full) | 0.508 | -0.415 | -0.0379 | 0.493 | 0.839 | -0.11 | 0.0141 | -0.284 | 0.0403 | -0.116 |
| C=CCNC(=O)[C@@H]1[C@H]2C(=O)O[C@H](c3ccccc3)[C@H](c3ccccc3)N2[C@H](c2ccccc2OCCO)[C@@]12C(=O)N(C(=O)OCCOC)c1ccc(C#CC3(O)CCCCCC3)cc12 | 1.23 | -2.27 | 0.694 | 0.66 | 0.212 | -0.0566 | -0.0035 | -0.0224 | 1.35 | 0.859 |
| COC(=O)[C@@]1(Cc2ccccc2)[C@H]2c3cc(C(=O)N4CCCC4)n(CCc4ccccn4)c3C[C@H]2CN1C(=O)c1ccccc1 | 1.43 | -1.65 | -0.204 | 2.13 | 0.842 | -0.0776 | -0.353 | 1.84 | 2.53 | 0.298 |
| CCOC(=O)C[C@H]1[C@H](OC(=O)c2cc3ccccc3oc2=O)[C@@H](NC(=O)c2ccccc2)c2cc(OCCCO)ccc2N1C(=O)c1ccccc1 | 0.119 | -0.148 | 0.535 | -0.0848 | -0.782 | -0.0718 | 0.0121 | -0.108 | 0.203 | 0.139 |
